From PubChem BioAssay (NCATS)
Inconclusive results are not listed. Entries that show only a call come without a potency. Activity calls are given as the source filed them. Unless noted, the call rests on the fitted dose curve.

Tests used:
[1] = molecular target: Alpha-galactosidase (Coffea arabica) (UniProt Q42656); assay: Counterscreen for Glucocerebrosidase Inhibitors: qHTS Assay for Coffee Bean alpha-Galactosidase at pH 4.5 (AID 957; active means well fitted curve in the direction sought with a large enough effect; an effect the other way counts as inactive or inconclusive)
Sequence of Alpha-galactosidase (Coffea arabica) (Q42656 whole entry, looked up): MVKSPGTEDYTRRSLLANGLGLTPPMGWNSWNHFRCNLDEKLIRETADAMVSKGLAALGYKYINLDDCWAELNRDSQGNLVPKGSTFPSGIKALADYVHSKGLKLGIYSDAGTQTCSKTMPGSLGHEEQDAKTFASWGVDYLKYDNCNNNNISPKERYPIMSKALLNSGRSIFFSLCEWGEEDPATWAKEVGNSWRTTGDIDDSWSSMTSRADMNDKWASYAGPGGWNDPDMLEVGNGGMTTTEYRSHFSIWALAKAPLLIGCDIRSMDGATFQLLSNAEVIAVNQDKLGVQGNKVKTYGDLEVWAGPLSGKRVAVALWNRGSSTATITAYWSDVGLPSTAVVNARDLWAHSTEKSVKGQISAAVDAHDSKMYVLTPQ
How it was run: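 Green coffee bean enzyme (2 nM final) was incubated with compounds (0.7 nM to 77 uM) and 4-methylumbelliferyl alpha-D-galactopyranoside (80 uM final) in 50 mM citric acid, 0.005% Tween-20, pH 4.5, 20 min at room temperature; AC50 from Hill fits.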

[2] = molecular target: Alpha-galactosidase (Coffea arabica) (UniProt Q42656); assay: Counterscreen for Glucocerebrosidase Inhibitors: qHTS Assay for Coffee Bean alpha-Galactosidase at pH 5.9 (AID 998; active means well fitted curve in the direction sought with a large enough effect; an effect the other way counts as inactive or inconclusive)
How it was run: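 Green coffee bean enzyme (2 nM final) was incubated with compounds (0.7 nM–77 uM) and 4-methylumbelliferyl alpha-D-galactopyranoside (80 uM) in citrate buffer pH 5.9, 20 min at room temperature. High-pH stop; fluorescence 365/440 nm; AC50 from Hill fits.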

[3] = Validation screen for inhibitors of Lassa infection (AID 463096)
[4] = Inducers of the Endoplasmic Reticulum Stress Response (ERSR) in human glioma: Validation (AID 504836; active means well fitted curve in the direction sought with a large enough effect; an effect the other way counts as inactive or inconclusive)
How it was run: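 Stably transfected U87-MG human glioma cells carrying a GRP78-based luminescent sensor were seeded at 1000 cells/well, pin-dosed with compounds and incubated 16 h. Luciferase reagent was then added, and end-point luminescence was read after 10 min at room temperature.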

[5] = qHTS for Inhibitors of the Functional Ribonucleoprotein Complex (vRNP) of Lassa (LASV) Arenavirus: LASV Primary Screen - GLuc reporter signal (AID 1347082; calls by dose curve; tested in HEK293 reporter line; further: nearly all actives have a fitted effect of over 60% in size)
[6] = qHTS for Inhibitors of the Functional Ribonucleoprotein Complex (vRNP) of Lassa (LASV) Arenavirus: Viability assay - alamar blue signal for LASV Primary Screen (AID 1347083; calls by dose curve; tested in HEK293 reporter line; further: nearly all actives have a fitted effect of over 80% in size)
[7] = qHTS for Inhibitors of the Functional Ribonucleoprotein Complex (vRNP) of Lymphocytic Choriomeningitis Arenaviruses (LCMV): Viability assay - alamar blue signal for LCMV Primary Screen (AID 1347085; calls by dose curve; tested in HEK293 reporter line; further: nearly all actives have a fitted effect of over 80% in size)
[8] = molecular target: Nucleoprotein (Lymphocytic choriomeningitis virus (strain Armstrong)) (UniProt P09992); assay: qHTS for Inhibitors of the Functional Ribonucleoprotein Complex (vRNP) of Lymphocytic Choriomeningitis Arenaviruses (LCMV): LCMV Primary Screen - GLuc reporter signal (AID 1347086); further: nearly all actives have a fitted effect of over 70% in size
Sequence of Nucleoprotein (Lymphocytic choriomeningitis virus (strain Armstrong)) (P09992 whole entry, looked up): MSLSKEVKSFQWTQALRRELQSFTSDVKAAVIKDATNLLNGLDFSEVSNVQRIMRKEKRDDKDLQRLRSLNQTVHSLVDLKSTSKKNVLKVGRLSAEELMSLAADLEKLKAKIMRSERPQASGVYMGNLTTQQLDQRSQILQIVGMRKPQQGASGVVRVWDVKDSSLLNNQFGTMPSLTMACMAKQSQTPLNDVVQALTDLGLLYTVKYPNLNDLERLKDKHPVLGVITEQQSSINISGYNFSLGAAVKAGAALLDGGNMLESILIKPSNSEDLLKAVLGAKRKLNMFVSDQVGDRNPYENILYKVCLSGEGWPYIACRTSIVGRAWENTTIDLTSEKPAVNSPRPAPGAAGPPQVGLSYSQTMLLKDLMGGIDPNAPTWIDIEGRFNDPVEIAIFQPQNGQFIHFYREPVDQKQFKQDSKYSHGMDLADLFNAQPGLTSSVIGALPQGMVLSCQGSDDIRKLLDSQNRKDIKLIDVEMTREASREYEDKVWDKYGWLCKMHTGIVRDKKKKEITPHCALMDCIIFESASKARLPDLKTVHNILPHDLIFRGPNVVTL

[9] = Cytotoxicity counterscreen for inhibitors of SARS-CoV-2 cell entry (AID 1645845); further: nearly all actives have a fitted effect of over 50% in size
How it was run: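 Expi293F/hACE2 cells seeded overnight; cpd pin-transferred in DMSO, 1 h preincubation, + media, 48 h 37 C 5% CO2; ATPLite 1step luminescence; normalized to cells and no cells.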

[10] = Primary qHTS to identify inhibitors of SARS-CoV-2 cell entry (AID 1645846); conditions: activity change, negative = inhibition: at 57.1 µM (top of the series) unless noted; further: nearly all actives have a fitted effect of over 45% in size
How it was run: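 HEK293 cells stably expressing human ACE2, pre-treated 1 h with compound, then infected with MLV particles pseudotyped with Wuhan-Hu-1 spike (C-terminal 19-aa truncation). Luciferase luminescence after 48 h at 37 °C, normalised to spike PP and bald PP.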

[11] = qHTS profiling of the MIPE4 collection as inhibitors of Plasmodium falciparum (3D7) proliferation (AID 743344; call rule not given here); conditions: P. falciparum 3D7 in erythrocytes, SYBR Green DNA fluorescence, 72 h; at 28.5 µM (top of the series) unless noted
How it was run: (§1)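 Erythrocytes infected with P. falciparum (0.3% parasitemia, 2.5% hematocrit) incubated with compounds 72 h at 37 C, 5% CO2. Lysis with saponin/Triton buffer containing SYBR Green I, overnight at room temperature in the dark; DNA fluorescence (485/535 nm) normalised to 0.29 uM artemisinin and DMSO.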

[12] = qHTS profiling of the MIPE4 collection as inhibitors of Plasmodium falciparum (DD2) proliferation (Rep 2) (AID 743346; call rule not given here); conditions: P. falciparum Dd2 in erythrocytes, SYBR Green DNA, 72 h; at 28.5 µM (top of the series) unless noted
How it was run: as §1

[13] = molecular target: Nuclear receptor subfamily 1 group I member 3 (Homo sapiens) (UniProt Q14994); assay: Primary qHTS for antagonist of constitutive androstane receptor (CAR) against the NCATS DSHEA and TCM libraries (AID 1794836; active means well fitted curve in the direction sought with a large enough effect; an effect the other way counts as inactive or inconclusive)
Sequence of Nuclear receptor subfamily 1 group I member 3 (Homo sapiens) (Q14994 whole entry, looked up): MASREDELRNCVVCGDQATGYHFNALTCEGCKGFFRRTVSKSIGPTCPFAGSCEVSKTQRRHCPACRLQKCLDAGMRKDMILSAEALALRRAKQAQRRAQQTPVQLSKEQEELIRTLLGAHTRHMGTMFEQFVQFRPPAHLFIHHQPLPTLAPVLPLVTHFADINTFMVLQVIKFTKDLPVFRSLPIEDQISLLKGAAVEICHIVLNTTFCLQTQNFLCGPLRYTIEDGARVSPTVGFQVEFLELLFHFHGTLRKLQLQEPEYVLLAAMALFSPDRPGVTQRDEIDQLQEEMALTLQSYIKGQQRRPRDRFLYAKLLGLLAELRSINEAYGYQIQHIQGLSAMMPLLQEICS
How it was run: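 HepG2 cells stably carrying hCAR and a CYP2B6 luciferase reporter (2,500 cells/well) attached for 5 h, then received compounds with 48 uM CITCO for 24 h at 37C. ONE-Glo luminescence read antagonism; CellTiter-Fluor (405/540 nm) gave viability.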

Compound | outcome [1] | outcome [2] | Potency [3] | outcome [4] | Potency [5] | Potency [6] | Potency [7] | Potency [8] | Potency [9] | activity change, negative = inhibition [10] | parasite growth, % of DMSO control [11] | parasite growth, % of control (lower = inhibition) [12] | Potency [10] | Potency [13]
NCCCCNCCCN | inactive | inactive | inactive | inactive | inactive | inactive | inactive | inactive | inactive | – | – | – | – | –
O=C(CO)N1CCC(c2[nH]nc(-c3ccc(Cl)cc3)c2-c2ccncn2)CC1 | – | – | – | – | inactive | inactive | inactive | inactive | inactive | -14.2% | – | – | – | –
CCN1/C(=C/C(C)=O)Sc2ccc(OC)cc21 | inactive | – | inactive | inactive | inactive | inactive | inactive | inactive | inactive | -1.33% | – | – | – | –
CC[C@H](C=C[C@@H](C)[C@H]1CC[C@H]2[C@@H]3CC=C4C[C@@H](O)CC[C@]4(C)[C@@H]3CC[C@]12C)C(C)C | – | – | – | – | inactive | inactive | inactive | inactive | inactive | – | 84.3% [at 9.64 µM] | 117% [at 9.64 µM] | inactive | –
CCNC(=O)[C@H]1O[C@@H](n2cnc3c(N)nc(NCCc4ccc(CCC(=O)O)cc4)nc32)[C@H](O)[C@@H]1O | – | – | – | inactive | inactive | inactive | inactive | inactive | inactive | – | – | – | inactive | –
C=C(C)[C@@H]1CC[C@]2(C(=O)O)CC[C@]3(C)[C@H](CC[C@@H]4[C@@]5(C)CC[C@H](O)C(C)(C)[C@@H]5CC[C@]43C)[C@@H]12 | – | – | – | – | inactive | inactive | inactive | inactive | inactive | – | 60.5% | 97% | inactive | inactive
Cc1ccc(S(=O)(=O)OCC(=O)Nc2ccc(C(=O)O)c(O)c2)cc1 | – | – | – | – | inactive | inactive | inactive | inactive | inactive | 2.59% | – | – | – | –
NC(=O)c1cccc(N)c1 | inactive | – | inactive | inactive | inactive | inactive | inactive | inactive | inactive | – | – | – | inactive | –
CC(=O)OC1C(C)OC(Oc2c(-c3ccc(O)cc3)oc3cc(O)cc(O)c3c2=O)C(O)C1OC(C)=O (centres undefined) | – | – | – | – | inactive | inactive | inactive | inactive | inactive | – | – | – | inactive | –
